Here are results for eight compounds from PubChem BioAssay (NCI).

The structures appear in SMILES notation. About 83,000 compounds went through this panel and 20% of them were active in at least one assay; those are over-represented in the sample as a whole.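 Plates (96-well) were seeded with cells, treated with compound at one concentration, and incubated for 48 hours before percent growth was determined.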 Unmarked numbers belong to inactive results. Calls of active or inactive are those of the source. Rule for the calls: active = growth percent below 10; inactive = the rest.

Holding throughout (assay): NCI-60 one-dose screen, 48 h (100 = growth as untreated, 0 = no growth, -100 = all killed)
Holding throughout (details): 10 µM unless noted

Experiment [1] deals with HCT-15 colon.
In experiment [2] the test system is HT29 colon.
Experiment [3] concerns SNB-75 CNS.
Experiment [4] relates to SNB-19 CNS.
Experiment [5] deals with U251 CNS.
Experiment [6] concerns PC-3 prostate.
For experiment [7], the system named is SK-MEL-5 melanoma.
The test system of experiment [8] is UACC-62 melanoma.
For experiment [9], the system named is LOX IMVI melanoma.
Experiment [10] deals with SK-MEL-28 melanoma.
Experiment [11] deals with SK-MEL-2 melanoma.
Experiment [12] has as its system EKVX NSCLC.
For experiment [13], the system named is SN12C renal.
Experiment [14] deals with UO-31 renal.
The subject of experiment [15] is TK-10 renal.
Experiment [16] deals with ACHN renal.
The subject of experiment [17] is CAKI-1 renal.
Experiment [18] deals with A498 renal.
In experiment [19] the test system is CCRF-CEM leukemia.
Experiment [20] deals with MOLT-4 leukemia.

Turning to `CC(C)(C)Nc1nc2c(OCCc3ccccc3)cccn2c1-c1cccc(Oc2ccccc2)c1`, the growth in [1] is 6.6% (active); in experiment [2], 6.41% (active); in [3] it was 43.5%; in experiment [4], 24.5%; in [5], 13.5%; in [6] it was 17.5%. Besides, the growth in experiment [7] was -75% (active); in experiment [8], 15%; in experiment [9], 3.93% (active); in experiment [10] it was 34%; in experiment [11], -26.2% (active); in [12] it was 13.5%. Besides, the growth in experiment [13] is 12.3%; in experiment [14] it was 5.5% (active); in [15], 21.8%; in experiment [16] it was 7.39% (active); in experiment [17], 8.12% (active); in experiment [18], 16.2%. For the same compound, the figures for the growth in [19] and in experiment [20] were 15% and 5.42% (active), respectively.

On to `CN1CCN(Cc2ccc(/C=N/Nc3ccnc4cc(Cl)ccc34)cc2)CC1`, for which the growth is 38.2% in [1]; 42.5% in experiment [2]; 99% in experiment [3]; 98.2% in experiment [4]; 84.6% in experiment [5]; 75.8% in [6]. For the same compound, the growth in experiment [7] was 94.3%; in experiment [8], 104%; in experiment [9], 15.3%; in [10] it was 98%; in experiment [11], 113%; in experiment [12], 82.6%. Moreover, the growth is 87.9% in [13]; 78.8% in experiment [14]; 162% in experiment [15]; 90.5% in experiment [16]; 77.5% in experiment [17]; 111% in experiment [18]. The growth in experiment [19] was 56.9%; in experiment [20] it was 63.1%.

In the case of `O=C(O)c1ccc(-n2c(=O)n(-c3cccc(C(F)(F)F)c3)c(=O)c3cc(-c4ccc(F)cc4F)ccc32)cc1`, the growth in experiment [1] is 10.4%; in experiment [2], 48.5%; in experiment [3], -12.1% (active); in experiment [4] it was 13.4%; in experiment [5], 11.1%; in experiment [6], 3.4% (active). For the same compound, the growth was -60.4% (active) in experiment [7]; -3.72% (active) in experiment [8]; 5.95% (active) in experiment [9]; 26.1% in experiment [10]; -32% (active) in [11]; 5.67% (active) in experiment [12]. In addition, the growth in experiment [13] was -5.12% (active); in experiment [14], 8.03% (active); in [15] it was 4.33% (active); in experiment [16] it was 1.36% (active); in [17], -6.76% (active); in [18], -20.5% (active). In addition, the figures for the growth in [19] and in experiment [20] were 19.5% and 4.7% (active), respectively.

In the case of `CCc1cccc2c3c(sc12)C(c1ccc(F)cc1)C(C#N)=C(/N=C/c1ccc(Cl)cc1)O3` (stereo not given), the growth in experiment [1] was 12.9%; in experiment [2], -18.9% (active); in [3] it was 34.8%; in experiment [4] it was 27.1%; in [5], 14.5%; in experiment [6] it was 21.7%. Further, the growth in [7] was 32.4%; in [8] it was 23.8%; in experiment [9], 30.3%; in experiment [10], 61.9%; in experiment [11], -7.31% (active); in [12] it was 47.8%. Further, the growth in [13] is 32.4%; in experiment [14], 39.2%; in [15] it was 93.5%; in [16], 32.3%; in experiment [17] it was 41.5%; in [18], -10.4% (active). Besides, the growth in experiment [19] is 20.7%; in experiment [20], 25.4%.

For the compound `CCOC(=O)C1=C(C)NC(C)=C(C(=O)OC(C)C)C1c1cccc(C#N)c1` (stereo not given), the growth in [1] was 99.1%; in experiment [2] it was 108%; in experiment [3], 84.5%; in experiment [4] it was 101%; in [5] it was 100%; in experiment [6], 87.2%. The growth in experiment [7] is 99.6%; in experiment [8] it was 93.3%; in experiment [9], 95.2%; in experiment [10] it was 105%; in experiment [11], 106%; in experiment [12], 90.7%. For the same compound, the growth is 97.8% in experiment [13]; 93.3% in experiment [14]; 106% in experiment [15]; 96.7% in experiment [16]; 84.7% in [17]; 83.9% in [18]. Further, the figures for the growth in experiment [19] and in experiment [20] were 103% and 88.8%, respectively.

For the compound `O=C(COc1ccc(/C=C2\C(=O)Nc3ccc(Cl)cc32)cc1)Nc1ccc(Cl)cc1`, the growth in [1] is 42.1%; in experiment [2] it was 55.8%; in experiment [3], 78.9%; in experiment [4] it was 78.2%; in experiment [5] it was 5.92% (active); in [6], 41.7%. Besides, the growth in experiment [7] is 78%; in experiment [8] it was 27.8%; in experiment [9], 1.2% (active); in experiment [10], 78.6%; in [11], 88.6%; in [12], 74.9%. Besides, the growth is 53% in experiment [13]; 50.8% in experiment [14]; 112% in experiment [15]; 33.3% in experiment [16]; 34.8% in experiment [17]; 72.4% in experiment [18]. Further, the growth in experiment [19] was 47.2%; in experiment [20], 55.5%.

For `COc1cccc2c1[C@H](OC)[C@]13O[C@@]1(C2=O)[C@H](O)[C@H](C)[C@@](O)(C(=O)[C@@H]1O[C@H]1C)[C@@H]3O`, the growth is -14.8% (active) in [1]; -28.9% (active) in experiment [2]; -61.7% (active) in [3]; 1.38% (active) in [4]; -13.3% (active) in experiment [5]; -19.4% (active) in [6]. The growth was -97.7% (active) in [7]; -45.5% (active) in experiment [8]; -62% (active) in experiment [9]; -10.4% (active) in experiment [10]; -55.7% (active) in [11]; -39.5% (active) in experiment [12]. Besides, the growth in experiment [13] was -8.82% (active); in experiment [14], -16.1% (active); in experiment [15] it was -22.6% (active); in [16] it was 1.83% (active); in experiment [17] it was -23.4% (active); in experiment [18], -82.4% (active). In addition, the values for the growth in experiment [19] and in [20] were -20.3% (active) and -39.8% (active), respectively.

With `Nc1ccc(Nc2ncnc3sc4c(c23)CCN(Cc2ccccc2)C4)cc1`, the growth was 100% in experiment [1]; 101% in experiment [2]; 88.7% in experiment [3]; 97.2% in experiment [4]; 102% in [5]; 89.1% in [6]. Further, the growth in experiment [7] is 96.6%; in experiment [8] it was 87.8%; in [9], 101%; in experiment [10] it was 102%; in [11], 109%; in experiment [12], 102%. Moreover, the growth was 96.8% in experiment [13]; 83.8% in experiment [14]; 134% in experiment [15]; 91.7% in experiment [16]; 90.8% in experiment [17]; 95.3% in [18]. Also, the growth in experiment [19] was 95.1%; in experiment [20], 87.8%.
